From PubChem BioAssay (NCATS)
Inconclusive results are not listed. Activity calls are given as the source filed them. Calls follow the shape of the dose curve; as a rule, active = well fitted inhibition curve with a large enough effect; inconclusive = small, poorly fitted or top-dose-only effect; inactive = no such curve, though single readings can be large or run the other way.

Target: Rap guanine nucleotide exchange factor 3 (Homo sapiens) (UniProt O95398)
Experiment: Counterscreen qHTS for antagonist of cAMP-regulated guanine nucleotide exchange factor 3 (EPAC1) (AID 1645888);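 also: fluorescence loss as bound BODIPY-GDP is released from Rap1B; % of control where 0% means no effect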
Conditions: Rap1B-BODIPY-GDP nucleotide exchange, fluorescence; series mostly up to 154 µM; activity change, negative = inhibition: at the top concentration
Procedure, shortened: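 Measured: fluorescence of BODIPY-GDP bound to Rap1B, which falls as exchange proceeds. Conditions include 50 uM competing GDP, 5 and 30 min reads, and a later cAMP challenge for antagonist detection.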

Rap guanine nucleotide exchange factor 3 (Homo sapiens), sequence (O95398 whole entry, looked up): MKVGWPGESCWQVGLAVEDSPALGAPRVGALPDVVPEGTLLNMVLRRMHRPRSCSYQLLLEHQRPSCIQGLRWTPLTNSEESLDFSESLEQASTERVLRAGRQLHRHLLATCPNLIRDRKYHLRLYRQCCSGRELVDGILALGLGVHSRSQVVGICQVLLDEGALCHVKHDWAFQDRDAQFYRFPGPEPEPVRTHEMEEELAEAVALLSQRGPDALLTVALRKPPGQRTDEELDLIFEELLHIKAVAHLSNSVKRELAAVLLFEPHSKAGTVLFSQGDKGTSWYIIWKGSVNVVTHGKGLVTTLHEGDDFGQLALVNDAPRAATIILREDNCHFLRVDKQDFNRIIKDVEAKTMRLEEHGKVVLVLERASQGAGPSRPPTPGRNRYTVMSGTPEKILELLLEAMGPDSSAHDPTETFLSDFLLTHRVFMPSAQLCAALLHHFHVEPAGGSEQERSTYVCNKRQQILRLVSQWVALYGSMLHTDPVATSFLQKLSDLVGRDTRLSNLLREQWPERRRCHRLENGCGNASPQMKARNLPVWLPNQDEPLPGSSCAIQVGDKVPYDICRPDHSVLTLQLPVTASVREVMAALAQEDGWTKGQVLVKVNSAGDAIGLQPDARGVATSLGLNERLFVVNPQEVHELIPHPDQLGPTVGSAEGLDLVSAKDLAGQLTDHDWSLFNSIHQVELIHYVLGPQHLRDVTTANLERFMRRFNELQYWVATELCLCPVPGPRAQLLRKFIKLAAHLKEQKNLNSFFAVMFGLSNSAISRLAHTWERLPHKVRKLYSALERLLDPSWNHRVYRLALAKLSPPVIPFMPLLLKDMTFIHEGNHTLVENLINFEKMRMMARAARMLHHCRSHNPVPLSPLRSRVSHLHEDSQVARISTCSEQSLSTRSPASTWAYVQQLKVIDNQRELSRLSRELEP

Structure (SMILES) | activity change, negative = inhibition
Cc1ccc(C2CC(c3cccs3)=NN2C(=O)c2ccco2)o1 (stereo not given) | -15.2% [at 30.8 µM] (inactive)
CCc1cc(=O)oc2cc(C)cc(OCC(=O)N[C@@H](CSCc3ccccc3)C(=O)O)c12 | -12.2% (inactive)
C=C1SC(Nc2c(C)cccc2C)=NC12CCCCC2 | -15.2% (inactive)
CCCN(CCC)Cc1cc(=O)oc2cc(OC)ccc12 | -11% (inactive)
COc1ccc(-c2nc(CCNS(=O)(=O)c3ccc4c(c3)OCCO4)cs2)cc1 | -22.1% (inactive)
CCOc1ccc(NC(=NCc2ccc3c(c2)OCO3)SC2CC(=O)N(c3ccc(C(=O)O)cc3)C2=O)cc1 (stereo not given) | 0.531% (inactive)
CCCc1[nH]c2ccc(C#N)cc2c1CCC | -17% (inactive)
O=C(COc1ccc(Cl)cc1Cl)c1ccc[nH]1 | -17.9% [at 30.8 µM] (inactive)
Fc1ccc2cnc(-c3ccccc3)c(-c3ccc(C(F)(F)F)cc3)c2c1 | -2.07% (inactive)
COc1ccccc1/C=C/C=c1\sc2nc(=O)c(Cc3ccccc3)nn2c1=O | 13.9% (inactive)
CCc1nc2c(OCc3ccc(C(=O)OC)cc3)cccn2c1N(C)C(=O)c1ccc(OC)cc1 | 5.67% [at 30.8 µM] (inactive)
Cc1ccc(C2CC(c3cccs3)=NN2C(=O)CSc2nc(=O)n3cc(C)ccc3n2)cc1 (stereo not given) | -6.36% (inactive)
O=C(O)c1[nH]c2ccccc2c1C(c1cccc(O)c1)c1c(C(=O)O)[nH]c2ccccc12 | -5.78% (inactive)
CCOc1cnc(-c2c(-c3ccccc3Cl)noc2C)o1 | 1.37% (inactive)
O=C(Nc1ccncc1)c1cc2ccccc2cc1O | 12.1% (inactive)
O=C1c2ccccc2C(c2nnnn2Cc2ccccc2)N1CCc1c[nH]c2ccccc12 (stereo not given) | -5.32% (inactive)
Cc1ccc(C(=O)NNC(=O)c2ccccc2O)cc1S(=O)(=O)N1CCCCC1 | 2.72% (inactive)
O=C(N/N=C/c1ccoc1)c1cc(O)cc(O)c1 | 13.5% (inactive)
O=C(Cc1ccc(Br)c2ccccc12)N/N=C/c1ccccn1 | -25.8% (inactive)
CCc1ccc(S(=O)(=O)Nc2cc(SCC(=O)O)c(O)c3ccccc23)cc1 | 8.49% (inactive)

Structure (SMILES) | activity change, negative = inhibition
CCC(=C(c1ccc(OC)cc1)c1ccc(OC)cc1)c1cn(CC(O)CN(CCO)CCO)c2ccccc12 (stereo not given) | 13.8% (inactive)
COC(=O)c1sc(-c2ccc(C(C)(C)C)cc2)cc1NC(=O)CSCC(=O)O | -17% (inactive)
COc1ccc(-c2ccc(C(=O)NCC3CC3)c3occc23)c(C)c1 | 4.52% (inactive)
Fc1ccc2c(-c3cccc(C(F)(F)F)c3)c(-c3ccccc3)ncc2c1 | -38.9% (inactive)
Cc1cccc(OC(=O)Nc2ccc(C(=O)O)c(O)c2)c1 | -25.7% [at 30.8 µM] (inactive)
CC(C)CNC(=O)C1(C)CCCCCN1Cc1ccccc1-c1ccccc1 (stereo not given) | -16.7% (inactive)
CC(C)=CCC[C@H](C)C[C@@H]1Cc2[nH][nH]c(=O)c2[C@H](c2ccc(F)cc2)O1 | 2.58% (inactive)
COc1cccc(N2CCN(CC(=O)NC(=O)NCc3ccco3)CC2)c1 | 5.86% (inactive)
O=C(Nc1nc2ccccc2c(=O)s1)c1ccc(F)cc1Cl | -12.7% (inactive)
CCOc1cc(C)c(-c2onc(C(F)(F)F)c2-c2csc(C)n2)c(O)c1 | -20.4% (inactive)
Cc1ccc2oc(=O)c3cnn(CC(=O)NC4CCC(C)CC4)c3c2c1 (stereo not given) | 15.5% (inactive)
O=C(O)c1ccc(COc2ccc3ccccc3c2/C=C2/NC(=O)N(Cc3ccc(F)cc3)C2=O)cc1 | 2.84% (inactive)
O=S(=O)(Nc1nccs1)c1ccc(Nc2nnc(-c3ccccc3)c3ccccc23)cc1 | 3.85% [at 30.8 µM] (inactive)
CCOC(=O)C1=C(C)NC(C)=C(C(=O)OCC)C1C(=O)OCC(=O)NCc1ccc(F)cc1 | -18.1% (inactive)
CN(CC(=O)Nc1ccc(F)cc1)C(=O)COc1ccc(C(=O)c2ccccc2)cc1 | -15.1% (inactive)
O=C1[C@H](Cc2ccccc2)NCC=CC[C@@H](c2ccc(Cl)cc2)N1Cc1ccc(Cl)cc1 | -23.2% (inactive)
CC(c1ccon1)N(C)Cc1cn(C)nc1-c1cccc(Cl)c1 (stereo not given) | -22% (inactive)
COc1ccccc1N(C)S(=O)(=O)c1ccc(C(=O)NC2CCCCC2)cc1 | 4.2% (inactive)
CCCCC[C@H](C)N1C[C@H](COCc2ccccc2)Oc2cc(N3CCC[C@H]3C(N)=O)ccc2S1(=O)=O | -51.3% (inactive)
Cc1cccc(NC(=S)N2CCN(S(=O)(=O)c3cccc(F)c3)CC2)c1 | 4.55% (inactive)
